# Assay results: ChEMBL document CHEMBL3988442, “University of Dundee, Small-Polar-MMV Screening Library” (2021)
# Hit rate of the full screen: of about 69,000 compounds, about 950 (1.4%) showed an effect of 50% or more. The entries come from a sample that favours strong results as a whole.
# Test system: Mycobacterium tuberculosis
# Assay: Cornell M. t heat shock assay; also: in the data most compounds retested in dose-response had high values
# Format: functional, organism-based
# Parameters: dose or concentration left out as unconfirmed
row,SMILES,Percent Effect
1,Cl.O=C(Nc1nc2c(s1)CNCC2)C1CC1,12.02%
2,O=C(NCCc1cccc(F)c1)C1(n2cnnn2)CCCCC1,90.07%
3,Cc1ccc(CN2CCC3(CC2)CN(c2ccccc2)C(=O)CO3)o1.O=C(O)C(F)(F)F,-15.41%
4,Cc1noc([C@]23COC[C@H]2CN(C(=O)CN(C)C)C3)n1.O=C(O)C(F)(F)F,15.78%
5,Cc1nc(N2CCCC2)nc2c1CCN(Cc1ccoc1)CC2.O=C(O)C(F)(F)F,64.12%
6,O=C(NC1CCCCC1)c1nnc2ccc(N3CCOCC3)cc2n1,8.79%
7,Cl.OC1(c2ccc(F)cc2)CCN(Cc2ccccc2N2CCCC2)CC1,3.038%
8,COc1ccc(C(CNS(=O)(=O)c2cn(C)nc2C)N2CCCC2)cc1.Cl (stereo not given),-8.275%
9,CN1CCc2nc(C3CCCN(C(=O)CC4CCCCC4)C3)ncc2C1 (stereo not given),-14.45%
10,Cc1noc(C(C)NC(=O)[C@@H](C)NC(=O)OC(C)(C)C)n1 (stereo not given in full),4.198%
11,O=C1NCCN1CCNc1cc(-c2ccncc2)nc2ccnn12,-39.13%
12,COCCO[C@@H]1CCN(C(=O)c2ccc(C)o2)[C@@H]1Cc1cccnc1.O=C(O)C(F)(F)F,104.5%
13,COC1CN(C(=O)CC(C)C)CCC(=O)N(C)c2ccccc21 (stereo not given),33.11%
14,Cc1cc(Oc2ccc(NC(=O)C3CC3)cc2)cc(C2CCNCC2)n1.Cl,4.147%
15,Cc1noc(C)c1CN(C)C(C)c1cccs1 (stereo not given),7.19%
16,Cc1nnc(SCc2ccccn2)s1,4.26%
17,Cc1nc2c(c(C)c1CC(=O)NCc1cccs1)c(=O)[nH]n2C,11.25%
18,CC(C(=O)NN1CCOCC1)n1nc(C(F)(F)F)c(Cl)c1C1CC1 (stereo not given),-25.21%
19,CCCc1noc(CS(=O)(=O)CC(=O)NC(C)CCC)n1 (stereo not given),60.91%
20,CC(CN1CCOCC1)n1cncc1-c1ccc2c(c1)CCCN2C.Cl (stereo not given),-23.4%
21,CS(=O)(=O)N1CCCC1c1cccc(Cc2ccccc2F)n1 (stereo not given),-7.758%
22,CC(C)N(C)CC(=O)NC1CCc2nccn2C1 (stereo not given),-3.465%
23,CN1CCCN(C(=O)c2ccnn2-c2ccc3ccccn23)CC1.O=C(O)C(F)(F)F,-45.73%

row,SMILES,Percent Effect
1,CN1CCN(C2COC3(CCN(Cc4ccc(F)cc4)CC3)C2)CC1.O=C(O)C(F)(F)F.O=C(O)C(F)(F)F.O=C(O)C(F)(F)F (stereo not given),-9.014%
2,CCS(=O)(=O)N1CCC2(CCCN(Cc3ccc(F)c(F)c3)C2=O)C1 (stereo not given),-4.443%
3,Clc1cc(CN2CCCN3CCCC3C2)c2ncccc2c1 (stereo not given),99%
4,Cc1noc(CNc2c(N3CCCC3)cccc2N2CCCC2)n1,25.1%
5,O=C1c2cnc(N3CCC(O)CC3)nc2CN1Cc1cccc(F)c1,-32.08%
6,Cc1ccc(NC(=O)NC(C)Cn2cccn2)cc1 (stereo not given),0.5452%
7,Cc1cc(C)cc(CN2CCC3(CC2)CC(Nc2ncccn2)CO3)c1.O=C(O)C(F)(F)F (stereo not given),-30.68%
8,CC(C)CN1C(=O)C2(CCN(Cc3ccc(F)cc3)C2)c2ccccc21 (stereo not given),17.34%
9,Cl.Fc1cccc(CN2CCC(c3cc4ncccc4cn3)CC2)c1F,102.4%
10,Cl.O=C(c1ccccc1Cl)N1CCN(CCc2ccccn2)CC1,-2.792%
11,CCc1noc(CS(=O)(=O)Cc2nc(Cc3ccccc3)no2)n1,-8.996%
12,Cc1nc2c(C)cccc2cc1C(=O)N1CCC2(CC1)NCCNC2=O,-15.56%
13,O=C(O)C(F)(F)F.c1coc(CN2CCCn3c(nnc3Cn3cccn3)C2)c1,-27.42%
14,O=S(=O)(Cc1ccccc1)NCCNc1ccc(-n2cccc2)nn1,-9.655%
15,O=C(O)C(F)(F)F.O=C(O)C(F)(F)F.O=C([C@H]1C[C@H]2OCC[C@H]2N(Cc2cccnc2)C1)N1CCCO1,-0.4009%
16,COc1ccc(F)c(CN2CCCC3(CCN(C4CCOCC4)C3)C2)c1 (stereo not given),99.36%
17,CN1Cc2cnn(CC3CCCC3)c2C(COCC2CC2)C1.O=C(O)C(F)(F)F.O=C(O)C(F)(F)F (stereo not given),-36.29%
18,O=C(c1ccccc1)N1CC[C@H]2C[C@@H](c3nnc(C4CC4)o3)O[C@@H]2C1,48.55%
19,CCc1c(C(=O)N2C[C@H]3CC[C@@H]2CN(c2cnccn2)C3)csc1C,-16.87%
20,Cc1nn(C)cc1-c1cncn1CCc1ccc2c(c1)OCCO2.Cl,-2.438%
21,CCN1C[C@H]2C[C@H](C(=O)NCc3cccnc3)[C@@H](C1)O2,-4.927%
22,Cc1ccc2cc(C(=O)NCCN3CCS(=O)(=O)CC3)c(C)nc2c1,96.87%
23,CC(Cn1cccn1)NCc1csc(Cc2ccccc2)n1 (stereo not given),103.2%

row,SMILES,Percent Effect
1,Fc1cnc(N2CCCn3cnc(COc4cccnc4)c3C2)nc1.O=C(O)C(F)(F)F,9.371%
2,CSCC(=O)Nc1nccn1Cc1ccc(Br)cc1,103.2%
3,Fc1ccc(CNCCn2cccn2)cc1F,-1.295%
4,COc1cc2cc(C)c(SCCN3CCCCC3)nc2cc1OC.Cl,8.064%
5,Cc1ccc(CN(C(=O)NCCNC(=O)c2cccnc2)C(C)C)o1,-12.97%
6,O=C(Nc1cccnc1)[C@@H]1COC[C@H]2CN(C3CCCC3)C[C@H]21.O=C(O)C(F)(F)F.O=C(O)C(F)(F)F,-37.6%
7,O=C(NC[C@]12COC[C@H]1CN(Cc1ccco1)C2)c1ccccc1.O=C(O)C(F)(F)F,-18.08%
8,Cn1cc(CN2CCC[C@]3(C[C@H](Oc4ncccc4F)CO3)C2)cn1.O=C(O)C(F)(F)F.O=C(O)C(F)(F)F,15.03%
9,COc1ncc(-c2cc(-c3ccn(C)c3)nc(N)c2C#N)cn1,-43.44%
10,CC(C)(CNC(=O)C(C)(C)c1ccccc1F)C(N)=O,-4.561%
11,CC(C)CS(=O)(=O)N1C[C@H]2C[C@H](C(=O)N(C)C)[C@@H](C1)O2,1.328%
12,O=C(O)C(F)(F)F.O=C(c1ccoc1)N1CC[C@@H](N2CCOCC2)[C@@H]1Cc1ccccc1,-25.18%
13,COCCn1cncc1CN1CCCC(C)(c2ccccc2)C1 (stereo not given),52.06%
14,CCC1CN(C(=O)c2ccc(=O)[nH]c2)CCC(=O)N1Cc1ccccc1 (stereo not given),106.1%
15,CCN(Cc1cccc(Cl)c1)Cc1ncc(C(C)(C)C)o1,-28.51%
16,CN1CC(=O)c2sc(NCCc3ccccc3)nc2C1,-13.74%
17,CSc1nc(N)c2c(n1)N=C1COC(O)=C1C2c1cccc(Cl)c1 (stereo not given),2.564%
18,COCCN1CCc2c(CNC(=O)c3nccn3C)cncc2C1.Cl.Cl.Cl,7.945%
19,Cc1cnn(CCNCc2csc(-c3cccs3)n2)c1,25.75%
20,COCCN1CC[C@@H]2OC(COCC(=O)N3CCCC3)CC[C@@H]21.O=C(O)C(F)(F)F (stereo not given in full),-19.46%
21,CN(Cc1cncnc1)[C@H]1CN(C(=O)c2ccco2)[C@@H]2CCCO[C@@H]21,-2.729%
22,c1nnc(Nc2cncc(C3CCCN3CC3CC3)n2)s1 (stereo not given),103.4%
23,CCN(Cc1ccc2cccc(O)c2n1)CC1CCCO1 (stereo not given),84.2%

row,SMILES,Percent Effect
1,Cc1nc[nH]c1CN1C[C@@H]2CC[C@H](C1)N(C(=O)CCn1cncn1)C2,2.899%
2,O=S(=O)(NCCNc1ccc(-n2cccc2)nn1)c1ccccc1,100.9%
3,Cc1cnc(Nc2cccc(C3CCCN3Cc3cn(C)nc3C)n2)s1 (stereo not given),104.4%
4,Cn1c(CNCC2CCCN2c2cccnn2)nc2ccccc21 (stereo not given),3.675%
5,Cc1ccccc1C(=O)N1CCC2(CCCN2CCN(C)C)CC1.O=C(O)C(F)(F)F.O=C(O)C(F)(F)F,12.9%
6,O=C(O)C(F)(F)F.O=C(O)C(F)(F)F.O=C1CC(c2ccncc2)C2(CCN(CC3CC3)CC2)N1 (stereo not given),-16.85%
7,CCCC(O)CN1CCC(=O)N(C)Cc2cc(F)ccc21 (stereo not given),66.32%
8,Cc1nc(C)n(CC2CCCN2Cc2nc3ccccc3n2C)n1 (stereo not given),-5.876%
9,O=C1CC(NCc2ncc[nH]2)CN1CCc1cccc(Cl)c1 (stereo not given),14%
10,CCn1ccc(NC(=O)CN2C(=O)C(C)(C)c3ccccc32)n1,-16.77%
11,CN(Cc1nc2ccccc2c(=O)[nH]1)C[C@@H]1CCCN2CCCC[C@H]12,44.63%
12,O=C(CCc1ccccc1F)NS(=O)(=O)c1ccc2c(c1)OCCO2,-5.66%
13,CCc1cc(NCCNC(=O)c2cccnc2)n2nc(C)c(C)c2n1,-20.84%
14,N#Cc1ccc(C(=O)NCCCNc2ccc(C(F)(F)F)cn2)cc1,28.89%
15,CC(C)c1nn(C)c(N(C)C)c1CNC(C)c1ccc2c(c1)OCO2.Cl (stereo not given),11.17%
16,Cc1cnc(C(=O)N2CCCC(c3c(C)c(=O)nc4n3CCC4)C2)cn1.Cl (stereo not given),-2.984%
17,CCc1ccc(CN2CCCCC2c2n[nH]cc2-c2cc(C)no2)cc1.Cl (stereo not given),16.34%
18,Cc1cnn(CC2CCCN2Cc2nc(C)c3ccccc3n2)c1 (stereo not given),101.6%
19,COCCNC(=O)Cn1c(-c2cccc(F)c2)nc(C)c(CCO)c1=O,66.78%
20,COc1ccc(CN2C[C@H]3C[C@H](CN(C)C)O[C@H]3C2)cc1.O=C(O)C(F)(F)F.O=C(O)C(F)(F)F,-20.17%
21,Cc1cc(NC(C)c2csc(C)n2)n2nc(C)c(C)c2n1 (stereo not given),26.88%
